Values joined by “and” are separate entries in the source; they are usually repeats but may differ in a detail not shown here. Identical values can stand only once. Inconclusive results are not listed. Active and inactive are the calls of the source. Unless noted, calls follow the shape of the dose curve; as a rule, active = well fitted curve in the direction sought with a large enough effect; inconclusive = small, poorly fitted or top-dose-only effect, or another doubt; inactive = no such curve, though single readings can be large; an effect the other way counts as inactive or inconclusive.
What was measured:
[1] = Cell Viability - LYMP2-026 (AID 989);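 also: cells exposed to compound for 24 h at 37 °C; % is scaled to controls: 0 for no effect and ±100 for the full control effect; nearly all actives have a fitted effect of over 50% in size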
Procedure, shortened: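 Concentration-dependent loss of intracellular ATP in human lymphoblastoid cells after 24 hr at 37 C, quantified by luciferase luminescence. AC50 derived from standard Hill equation.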

[2] = qHTS Assay for Lipid Storage Modulators (AID 1519; calls by dose curve; as to activity change, negative = inhibition: % is scaled to controls: 0 for no effect and ±100 for the full control effect); conditions: Drosophila S3 cells, BODIPY lipid droplet/cell ratio, laser cytometry, cells loaded with oleic acid
Procedure, shortened: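 Cells seeded at 5,000 per well were treated with compounds over a concentration series and loaded with oleic acid (400 uM, as added). Lipid droplet fluorescence (488 nm excitation, 500-530 nm channel) was read by laser-scanning cytometry and normalized to 20 uM Triacsin C.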

[3] = target: Alpha-galactosidase A (Homo sapiens) (UniProt P06280); experiment: Counterscreen for Glucocerebrosidase Inhibitors: qHTS Assay for Human alpha-Galactosidase at pH 4.5 (AID 992); also: 0% is about no effect
Procedure, shortened: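 Quantitative HTS: compounds tested from 0.7 nM up to 77 uM against 2 nM enzyme with 80 uM 4-MU alpha-D-galactopyranoside. The 20 min room-temperature reaction is stopped with 1M NaOH/1M glycine, pH 10.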

[4] = target: alpha-glucosidase (Oryza sativa, rice) (UniProt Q653V4); experiment: Counterscreen for Glucocerebrosidase Inhibitors: qHTS Assay for Rice alpha-Glucosidase at pH 5.0 (AID 997);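 also: 0% = full activity with enzyme and -100% = basal without enzyme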
Procedure, shortened: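 Rice alpha-glucosidase (4 nM final) with 400 uM 4-methylumbelliferyl-alpha-D-glucopyranoside in citrate buffer pH 5.0, 20 min at room temperature, stopped at pH 10; fluorescence 365/440 nm, compounds 0.7 nM–77 uM, AC50 from Hill fits.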

[5] = target: DNA repair nuclease/redox regulator APEX1 (Homo sapiens) (UniProt P27695); experiment: qHTS Validation Assay for Inhibitors of the Human Apurinic/apyrimidinic Endonuclease 1 (APE1) (AID 1705;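 also: TAMRA fluorescence gain over two minutes as APE1 cuts a quenched THF abasic duplex; % is scaled to controls: 0 for no effect and ±100 for the full control effect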)
Procedure, shortened: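 qHTS, 1536-well. APE1 + cpd 15 min RT → 50 nM TAMRA/BHQ-2 THF-abasic dsDNA substrate → kinetic fluorescence, 3 reads/60 s; delta(read3−read1) = reaction progress. No-enzyme buffer = negative control.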

[6] = Counterscreen for APE1 Inhibitors: Fluorescent Dye Displacement Validation Assay (AID 1707);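 also: plate controls were ThO with dsDNA and no compound for no effect and ThO without dsDNA for full effect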
Procedure, shortened: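 Compounds are scored by their ability to displace Thiazole Orange (250 nM) from a 50 nM TAMRA-tagged duplex bearing a tetrahydrofuran abasic site. Buffer is 50 mM Tris-HCl pH7.5, 50mM NaCl, 2 mM MgCl2, 0.01% Tween-20.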

[7] = qHTS for differential inhibitors of proliferation of Plasmodium falciparum line 7G8 (AID 1815);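 also: parasite growth measured after three days of incubation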; also: potency is read from the fitted curve at half-maximal effect;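 as to activity change, negative = inhibition: plate controls were vehicle wells for no effect and reference inhibitor wells for full effect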
[8] = qHTS for differential inhibitors of proliferation of Plasmodium falciparum line GB4 (AID 1816); conditions: Potency: Plasmodium falciparum GB4 proliferation inhibition;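 also: parasite growth measured after 72 h incubation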; also: potency is read from the fitted curve at half-maximal effect;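 as to activity change, negative = inhibition: 0% = vehicle DMSO and -100% = reference inhibitor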
[9] = qHTS for differential inhibitors of proliferation of Plasmodium falciparum line 3D7 (AID 1876); also: potency is read from the fitted curve at half-maximal effect
[10] = Cell Viability - LYMP2-008 (AID 980);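 also: cells exposed to compound for 24 h at 37 °C; % is scaled to controls: 0 for no effect and ±100 for the full control effect; nearly all actives have a fitted effect of over 60% in size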
Procedure, shortened: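 Acute cytotoxicity is scored as concentration-dependent loss of cellular ATP in a human lymphoblastoid line after 24 hr treatment at 37 C. ATP is quantified by luciferase luminescence.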

[11] = Cell Viability - LYMP2-010 (AID 981);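 also: cells exposed to compound for 24 hours at 37 °C; % is scaled to controls: 0 for no effect and ±100 for the full control effect; nearly all actives have a fitted effect of over 55% in size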
Procedure, shortened: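 Acute toxicity is scored as a concentration-dependent loss of cellular ATP in human lymphoblastoid cells after 24 hr compound exposure in complete medium. Tetraoctylammonium bromide is the positive control.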

[12] = Cell Viability - LYMP2-012 (AID 982);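 also: cellular ATP by luciferase luminescence where a drop means cytotoxicity; cells exposed to compound for one day before reading; 0% = DMSO only and full loss = 92 µM tetraoctylammonium bromide; nearly all actives have a fitted effect of over 55% in size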
[13] = Cell Viability - LYMP2-014 (AID 983);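 also: cells exposed to compound for 24 h at 37 °C; plate controls were DMSO only for no effect and 92 µM tetraoctylammonium bromide for full effect; nearly all actives have a fitted effect of over 50% in size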
Procedure, shortened: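 Decrease in intracellular ATP after 24 hr treatment at 37 C, measured by luciferase luminescence, indicated cytotoxicity. Concentration-response data were fitted with the standard Hill equation to give AC50.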

[14] = Cell Viability - LYMP2-016 (AID 984);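 also: cells exposed to compound for 24 hours at 37 °C; % is scaled to controls: 0 for no effect and ±100 for the full control effect; nearly all actives have a fitted effect of over 55% in size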
Procedure, shortened: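 Cells were seeded at 2500 per well and rested 5 hr before a 24 hr compound exposure at 37 C. Viability was then gauged as cellular ATP by luciferase luminescence, with AC50 values fitted to the Hill equation.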

[15] = Cell Viability - LYMP2-020 (AID 986);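 also: cells exposed to compound for 24 h at 37 °C; plate controls were DMSO only for no effect and tetraoctylammonium bromide at 92 µM for full effect; nearly all actives have a fitted effect of over 55% in size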
Procedure, shortened: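 Acute cytotoxicity in a human lymphoblastoid line is scored as a concentration-dependent fall in cellular ATP after 24 hr at 37 C in complete medium. The positive control is tetraoctylammonium bromide, and potency is given as Hill-fit AC50.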

[16] = Cell Viability - LYMP2-022 (AID 987)
Procedure, shortened: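 Acute toxicity in a human lymphoblastoid line is scored as decreased intracellular ATP after 24 hr compound treatment at 37 C. ATP is measured by CellTiter-Glo luminescence; curves are fitted with the Hill equation to give AC50.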

[17] = Cell Viability - LYMP2-024 (AID 988);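 also: plate controls were DMSO only for no effect and 92 µM tetraoctylammonium bromide for full effect; nearly all actives have a fitted effect of over 60% in size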
Procedure, shortened: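 Acute toxicity is measured as concentration-dependent loss of intracellular ATP in a human lymphoblastoid line treated 24 hours at 37 C. Luciferase luminescence quantifies ATP; AC50 values come from standard Hill-equation modelling.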

[18] = Cell Viability - LYMP1-002 - Assay at 24 hr (AID 993); also: % is scaled to controls: 0 for no effect and ±100 for the full control effect
Procedure, shortened: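 qHTS, LYMP1-002 lymphoblastoid, 24 h cpd, 37 C, CellTiter-Glo ATP luminescence; AC50 via Hill eq.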

[19] = Cell Viability - LYMP1-002 - Assay at 40 hr (AID 994);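 also: 0% = DMSO only and full inhibition = 92 µM tetraoctylammonium bromide; nearly all actives have a fitted effect of over 60% in size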
Procedure, shortened: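 Viability in the human lymphoblastoid line was measured as intracellular ATP via CellTiter-Glo after 40 hr compound exposure. Tetraoctylammonium bromide served as positive control.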

[20] = measured here: cell count channel max response
[21] = measured here: lipid channel max response

Sequence of DNA repair nuclease/redox regulator APEX1 (Homo sapiens) (P27695 whole entry, looked up): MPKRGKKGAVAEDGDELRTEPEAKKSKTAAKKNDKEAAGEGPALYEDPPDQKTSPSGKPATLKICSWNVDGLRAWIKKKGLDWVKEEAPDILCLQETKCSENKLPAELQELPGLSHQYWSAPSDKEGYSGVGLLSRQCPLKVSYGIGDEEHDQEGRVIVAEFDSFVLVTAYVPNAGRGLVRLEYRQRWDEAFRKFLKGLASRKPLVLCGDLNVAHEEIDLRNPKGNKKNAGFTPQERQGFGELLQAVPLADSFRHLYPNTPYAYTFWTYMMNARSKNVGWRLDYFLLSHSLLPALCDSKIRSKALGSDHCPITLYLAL
Sequence of Alpha-galactosidase A (Homo sapiens) (P06280 whole entry, looked up): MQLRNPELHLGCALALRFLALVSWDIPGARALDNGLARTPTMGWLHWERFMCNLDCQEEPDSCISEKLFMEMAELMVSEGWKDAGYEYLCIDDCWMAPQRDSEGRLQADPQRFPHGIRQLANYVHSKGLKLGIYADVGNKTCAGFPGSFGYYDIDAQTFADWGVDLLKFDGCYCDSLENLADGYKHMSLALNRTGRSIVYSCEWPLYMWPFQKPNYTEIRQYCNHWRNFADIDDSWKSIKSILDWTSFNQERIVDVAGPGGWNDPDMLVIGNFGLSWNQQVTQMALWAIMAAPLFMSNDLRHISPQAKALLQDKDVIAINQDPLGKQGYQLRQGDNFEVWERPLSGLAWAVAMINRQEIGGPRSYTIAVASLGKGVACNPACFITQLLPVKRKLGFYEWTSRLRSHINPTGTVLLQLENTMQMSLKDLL

COC(=O)C1=C(C)NC(C)=C(C(=O)OC)C1c1ccccc1[N+](=O)[O-]
Potency [1]: inactive

NS(=O)(=O)c1cc2c(cc1C(F)(F)F)NC(Cc1ccccc1)NS2(=O)=O (stereo not given)
activity change, negative = inhibition ([2]; at 57.5 µM (top of the series)): 2.56% (inactive)
max response [2, 20]: 6.37%
max response [2, 21]: 10.5%

NC1CCN(c2cccc(Cl)n2)CC1
outcome [3]: inactive
outcome [4]: inactive
activity change, negative = inhibition ([2]; at 57.5 µM (top of the series)): 5.71% (inactive) and 0.974% (inactive)
max response [2, 20]: -16.7% and 37.1%
max response [2, 21]: -10.9% and 36.3%
Potency [5]: inactive
Potency [6]: inactive
Potency [7]: inactive
Potency [8]: 12.6 µM (active)
Potency [9]: inactive

c1ccc2c(CC3=NCCN3)cccc2c1
activity change, negative = inhibition ([2]; at 25.7 µM (top of the series)): -0.324% (inactive)
activity change, negative = inhibition ([2]; at 57.5 µM (top of the series)): 4.27% (inactive)
max response [2, 20]: -14.5% and 1.91%
max response [2, 21]: -13.5% and 9.6%

CSc1ccc2c(c1)C(N1CCN(C)CC1)Cc1ccccc1S2 (stereo not given)
activity change, negative = inhibition ([2]; at 57.5 µM (top of the series)): 1.28% (inactive) and 0.609% (inactive)
max response [2, 20]: 9.1% and -20.8%
max response [2, 21]: 12.4% and -19.6%
Potency [5]: inactive
Potency [6]: inactive
Potency [7]: 6.31 µM (active)
Potency [8]: 11.2 µM (active)
Potency [9]: 8.91 µM (active)

Nc1ccc(S(=O)(=O)Nc2ccc(Cl)nn2)cc1
activity change, negative = inhibition ([2]; at 25.7 µM (top of the series)): 0.129% (inactive)
activity change, negative = inhibition ([2]; at 57.5 µM (top of the series)): 9.01% (inactive)
max response [2, 20]: 5.02% and 19.5%
max response [2, 21]: 5.1% and 34.7%

CN(C)CC[C@@H](c1ccc(Cl)cc1)c1ccccn1
activity change, negative = inhibition ([2]; at 57.5 µM (top of the series)): -0.0513% (inactive)
max response [2, 20]: 35.1%
max response [2, 21]: 34.2%
Potency [5]: inactive
Potency [6]: inactive
Potency [7]: 2.51 µM (active)
Potency [9]: inactive

CC1=C(CC(=O)O)c2cc(F)ccc2/C1=C\c1ccc(S(C)=O)cc1 (stereo not given)
outcome [4]: inactive
activity change, negative = inhibition ([2]; at 25.7 µM (top of the series)): -0.955% (inactive)
max response [2, 20]: -8.73%
max response [2, 21]: -7.15%
Potency [5]: inactive
Potency [6]: inactive
Potency [7]: inactive
Potency [8]: inactive
Potency [9]: inactive

CCCCOc1cc(C(=O)OCCN(CC)CC)ccc1N
activity change, negative = inhibition ([2]; at 25.7 µM (top of the series)): -1.04% (inactive)
max response [2, 20]: -13.7%
max response [2, 21]: -14%

CC(C(O)c1ccc(O)cc1)N1CCC(Cc2ccccc2)CC1 (stereo not given)
activity change, negative = inhibition ([2]; at 57.5 µM (top of the series)): 3.33% (inactive)
max response [2, 20]: 9.6%
max response [2, 21]: 16%
Potency [5]: inactive
Potency [6]: inactive
Potency [7]: 7.08 µM (active)
Potency [8]: 3.98 µM (active)
Potency [9]: 4.47 µM (active)

CC(=O)c1ccc2c(c1)N(CCCN(C)C)c1ccccc1S2
activity change, negative = inhibition ([2]; at 25.7 µM (top of the series)): -1.98% (inactive)
max response [2, 20]: 0.996%
max response [2, 21]: -1.83%

C[C@](N)(Cc1ccc(O)cc1)C(=O)O
activity change, negative = inhibition ([2]; at 57.5 µM (top of the series)): 2.05% (inactive)
max response [2, 20]: 7.9%
max response [2, 21]: 13.3%
Potency [5]: inactive
Potency [6]: inactive
Potency [7]: inactive
Potency [8]: inactive
Potency [9]: inactive

CC(C)NC[C@H](O)c1ccc(O)c(O)c1
outcome [3]: inactive
outcome [4]: inactive
activity change, negative = inhibition ([2]; at 25.7 µM (top of the series)): -3.67% (inactive)
activity change, negative = inhibition ([2]; at 57.5 µM (top of the series)): 0.654% (inactive) and 2.27% (inactive)
max response [2, 20]: -12.5% and 0.715% and 18.4%
max response [2, 21]: -17.7% and 2.86% and 19.2%
Potency [5]: inactive
Potency [6]: inactive
Potency [7]: inactive
Potency [8]: inactive
Potency [9]: inactive

Cc1cc(CC(=O)O)n(C)c1C(=O)c1ccc(Cl)cc1
Potency [10]: inactive
Potency [11]: inactive
outcome [12]: inactive
outcome [13]: inactive
Potency [14]: inactive
Potency [15]: inactive
Potency [16]: inactive
outcome [17]: inactive
Potency [1]: inactive
Potency [18]: inactive
Potency [19]: inactive
activity change, negative = inhibition ([2]; at 25.7 µM (top of the series)): -0.167% (inactive)
activity change, negative = inhibition ([2]; at 57.5 µM (top of the series)): 7.69% (inactive)
max response [2, 20]: -0.357% and 17.9%
max response [2, 21]: 0.164% and 28.7%

Nc1ccc(S(=O)(=O)Nc2nccs2)cc1
Potency [10]: inactive
Potency [11]: inactive
outcome [12]: inactive
Potency [14]: inactive
Potency [1]: inactive
Potency [18]: inactive
Potency [19]: inactive
activity change, negative = inhibition ([2]; at 25.7 µM (top of the series)): 0.978% (inactive)
activity change, negative = inhibition ([2]; at 57.5 µM (top of the series)): 7.82% (inactive)
max response [2, 20]: 0.0037% and 29.7%
max response [2, 21]: 1.28% and 42.1%

Nc1cc(=O)[nH]c(N)n1
outcome [3]: inactive
outcome [4]: inactive
activity change, negative = inhibition ([2]; at 57.5 µM (top of the series)): 1.9% (inactive)
max response [2, 20]: -3.41%
max response [2, 21]: -1.88%
Potency [5]: inactive
Potency [6]: inactive
Potency [7]: inactive
Potency [8]: inactive
Potency [9]: inactive

— PubChem BioAssay (NCATS)
